# PubChem BioAssay AID1531 (NMMLSC, 2009)
# Screen size: about 290,000 compounds; about 3,300 (1.1%) were called active. Rule as the data show it: active = binding response below about 67% or above about 130%; inconclusive = no clear call, values can overlap the other calls; inactive = in between. For the sample, actives were picked, then their nearest neighbours and some compounds at random.
# Target: Mitogen-activated protein kinase kinase kinase 2 (Homo sapiens) (UniProt Q9Y2U5)
# Assay: modulators of MEK5 binding to wildtype MEKK2, primary screen, biochemical, multiplex bead flow cytometry, Alexa488-MEK5 (AID 1531)
# Details: Alexa488-MEK5 binding to MEKK2 WT, at 10 µM, actives lie on both sides
row,Structure (SMILES),binding response (% of control)
1,c1ccc(CCNC2CCCCCC2)cc1,101% (inactive)
2,CNCC(O)c1cc(F)c(OCc2ccccc2)c(OCc2ccccc2)c1F (stereo not given),141% (active)
3,CN(C)S(=O)(=O)c1cc(C(=O)N2CCC(C(=O)O)(c3ccccc3)CC2)ccc1Cl,106% (inactive)
4,c1ccc(CC2CCCCN2)cc1 (stereo not given),107% (inactive)
5,COC(=O)C1=C(c2cc3ccccc3s2)C[C@@H]2CC[C@H]1N2C(=O)NCc1cccc2ccccc12,93% (inactive)
6,CCOP(=S)(OCC)C(O)CCCCCn1c(=O)c(F)cn(C2CCCO2)c1=O (stereo not given),106% (inactive)
7,Cc1ccc2c(c1)=C/C(=C\c1c(O)[nH]c(=O)[nH]c1=O)C(=O)N=2,99% (inactive)
8,COc1ccc(-n2c(O)c(C(C)=Nc3ccc4c(c3)CCC4)c(=O)[nH]c2=O)cc1,99% (inactive)
9,COC(=O)N1C(c2ccccc2)C1c1ccccc1 (stereo not given),101% (inactive)
10,N#Cc1ccc(Cn2cc(C(=O)c3ccco3)c3ccccc32)cc1,98% (inactive)
11,O=C1NC(=O)N(CCc2ccc(F)cc2)C(=O)/C1=C/C=C/c1ccccc1,97% (inactive)
12,COC(=O)C1=C(c2cc3ccccc3o2)C[C@@H]2CC[C@H]1N2C(=O)NC1CCCCC1,101% (inactive)
13,O=C1NC(=O)N(Cc2ccco2)C(=O)/C1=C\c1cccn1CCOc1ccccc1,110% (inactive)
14,O=C(O)COc1ccccc1/C=C1\C(=O)NC(=O)N(CCC2=CCCCC2)C1=O,-4% (active)
15,CCCCCCCCCCCCn1ccc(=N)cc1,173% (active)
